For 40 compounds, outcome and AC50 results are on record in PubChem BioAssay (EPA / NIEHS).

Active and inactive are the calls of the source. Rule for the calls: active = hit-call score of the fitted dose curve at least 0.9, where 1 is the maximum; inactive = score below 0.9.

Read-out in this test: CFLAR gene, CFLAR (gene 8837)
The experiment in a line: LTEA_HepaRG_CFLAR: Life Technologies and Expression Analysis (LTEA) Assay for CFLAR gene using HepaRG (AID 2283455). Conditions: mRNA level, 48 h; actives raise or lower the signal. The protocol:
LTEA_HepaRG is a cell based, multiplexed-readout assay that uses HepaRG, a human liver cell line, with measurements taken at 48 hours after chemical dosing on a 96-well plate.LTEA_HepaRG_CFLAR is one of 102 assay component(s) measured in the LTEA HepaRG cell culture assay. It is a marker of Cell proliferation, survival, death.Data from the assay component LTEA_HepaRG_CFLAR was analyzed into 1 endpoint. This assay endpoint, LTEA_HepaRG_CFLAR, was analyzed with bidirectional fitting relative to DMSO as the negative control and baseline of activity. Using a type of inducible reporter, measures of mRNA induction for gain or loss-of-signal activity can be used to understand regulation of transcription factor activity. To generalize the intended target to other relatable targets, this assay endpoint is annotated to the cell cycle intended target family, where the subfamily is Cell proliferation, survival, death.
A total of 1060 chemcials from the ToxCast library were tested in eight-point concentration-response experiments. Cell culture and cytotoxicity assays were conducted at Thermo Fisher Scientific's Custom Services facility (Madison, WI). A single lot of human HepaRG cells (Thermo Fisher Scientific, Frederick, MD) was used for the cell culture experiments. 96-well format collagen type I coated plates of human HepaRG cells were prepared using established methods. Briefly, cryopreserved HepaRG cells were thawed, plated at a density of approximately 100,000 cells/well in HepaRG Thaw, Plate, and General Purpose media (HPRG770, Thermo Fisher Scientific), and incubated for 48 hours. 0.5% DMSO was selected as vehicle control to balance the requisite need of DMSO in HepaRG cultures to maintain differentiation (for example, baseline metabolism, proportions of hepatocytes vs. cholangiocytes), while enabling further hepatic receptor pathway activation (for example, PXR and CAR) in response to chemical exposure. 48 hours after plating, the culture medium was replaced with HepaRG Serum-Free Incudtion Media. Cells were exposed to each test chemical in duplicate and maintained in CO2 incubators for another 48 hours. Chemical plates were thawed to room temperature and 200x concentrations of treatment groups were prepared. 8-point conentration-reponse curves were made with the highest exposure at 100 uM, followed by half-log dilutions, all in 0.5% DMSO. Each test plate contained variouse controls, induction positive controls (1mM phenobarbital), cytotoxicity positive controls ([…] aflatoxin B1), vehicle controls (0.5% DMSO), and total lysis controls (0.5% DMSO). Cell morphology images were taken using an Essen IncuCyte FLR automated microscope, with six 96-well plates imaged in about 24 minutes. Images were captured and exported and JPEG files. Spent culture media was transfered to black-well plates for the LDH assay, and remaining media was sorted at -80 C for later use. Cells were treated with RLT buffer and frozen until shipped for gene expression analysis. Total RNA was isolated from the cell suspension in 75 uL of Buffer RLT (Qiagen, Germantown, MD 20874) by Quintiles/Expression Analysis (Durham, NC) using a custom isolation procedure. Total RNA from each plate well was transferred to a preamplification plate. Fluidigm's 96.96 Dynamic ArrayTM (Fluidigm, Amsterdam, the Netherlands) technology was used for gene expression analyses by quantitative reverse transcription polymerase chain reaction (qRT-PCR, performed by Quintiles/Expression Analysis, Durham, NC)89. Standard TaqManTM Assays (Applied Biosystems/ThermoFisher Scientific, Foster City, CA) were used to assess the expression of 93 genes selected based on their selectivity and sensitivity to important hepatic receptors known to be modulated by environmental chemicals; importance in human hepatocyte functionality; and hepatotoxicity. […]
For the compound `C=CCc1ccc(O)c(OC)c1`, the result was inactive.

Consider `Cc1cc(=O)[nH]c(=S)[nH]1`, for which the compound was classed as inactive.

With `O=c1[nH]cc(F)c(=O)[nH]1`, the compound was called inactive.

Regarding `O=C(OCCCCCOC(=O)c1ccccc1)c1ccccc1`, the AC50 was 0.228 µM (active).

Consider `CCCCCCCCCCCC(=O)OC`, for which the compound was called inactive.

As for `COc1ccc(C)cc1N`, the compound was classed as inactive.

Regarding `Cc1cccc([N+](=O)[O-])c1C`, the compound was classed as inactive.

For the compound `CCCCN(CCCC)CCCC`, the result was inactive.

Turning to `C=CCOC(=O)c1ccccc1C(=O)OCC=C`, the call was inactive.

For the compound `Nc1ccc(S(=O)(=O)c2ccc(N)cc2)cc1`, the compound was classed as inactive.

Take `CNCc1cc(F)ccc1Oc1ccc(Cl)c(Cl)c1`: the concentration at half-maximal activity (AC50) is 12.1 µM (active).

Turning to `Cc1cccc(Nc2cc(Cl)nc(SCC(=O)O)n2)c1C`, the compound was classed as inactive.

For the compound `CC(=O)OCCOCCOCCOC(C)=O`, the compound was classed as inactive.

With `Nc1ccc2c(c1)C(=O)c1ccccc1C2=O`, the concentration at half-maximal activity (AC50) is 3.31 µM (active).

For `CCCc1cc(=O)[nH]c(=S)[nH]1`, the outcome was inactive.

Consider `CC(=O)C(C)=CC1C(C)=CCCC1(C)C` (stereo not given), for which the result was inactive.

For the compound `CCCCCCCC=O`, the compound was classed as inactive.

With `OC[C@@H](O)[C@@H](O)[C@H](O)[C@H](O)CO`, the result was inactive.

In the case of `C1CCC(SSC2CCCCC2)CC1`, the call was inactive.

Turning to `CN1CCCC1=O`, the compound was classed as inactive.

Regarding `CC1=C(/C=C/C(C)=C/C=C/C(C)=C/CO)C(C)(C)CCC1`, the compound was called inactive.

As for `NS(=O)(=O)c1cc2c(cc1Cl)NCNS2(=O)=O`, the call was inactive.

For the compound `Cc1ccc(C)c(O)c1C`, the outcome was inactive.

For `O=C(O)Cc1ccccc1Nc1c(Cl)cccc1Cl`, the call was inactive.

Take `Cc1c(C(=O)O)c(O)cc2c1C(=O)c1c(O)c([C@@H]3O[C@H](CO)[C@@H](O)[C@H](O)[C@H]3O)c(O)c(O)c1C2=O`: the outcome was inactive.

For the compound `NCC1(Cc2noc(=O)[nH]2)CCCCC1`, the compound was classed as inactive.

With `CCCCCCOCCO`, the result was inactive.

Turning to `Cc1ccc(C(C)C)c(O)c1`, the result was inactive.

As to `O=C(O)CCCCC(=O)O`, the outcome was inactive.

Regarding `COc1cc(C=O)ccc1O`, the compound was classed as inactive.

On to `COCCOC[C@H](CC1(C(=O)NC2CCC(C(=O)O)CC2)CCCC1)C(=O)Oc1ccc2c(c1)CCC2` (stereo not given in full), for which the compound was called inactive.

For the compound `Cc1nc(-c2ccc3c(c2)CCN(CCC2CCC(NC(=O)/C=C/c4ccc(F)cc4)CC2)CC3)no1` (stereo not given), the call was inactive.

As for `COCCOCCOC`, the concentration at half-maximal activity (AC50) was 0.253 µM (active).

Take `Cc1nc(C)nc(N2C[C@@H](C)N(c3ccnc([C@@H](C)O)n3)[C@@H](C)C2)n1`: the compound was called inactive.

With `CCCCCCC(=O)OCC`, the call was inactive.

Turning to `COc1ccc(S(=O)(=O)N2C(=O)[C@@](c3ccccc3OC)(N3C[C@H](O)C[C@H]3C(=O)N(C)C)c3cc(Cl)ccc32)c(OC)c1`, the outcome was inactive.

With `C[Si]1(C)O[Si](C)(C)O[Si](C)(C)O[Si](C)(C)O1`, the compound was called inactive.

Turning to `c1cc(-c2ccncc2)ccn1`, the compound was classed as inactive.

Regarding `Oc1ccc2ccccc2c1N=Nc1ccccc1`, the concentration at half-maximal activity (AC50) was 11.3 µM (active).

With `CCCCc1ccc2c(n1)[C@@H](c1ccc(OC)cc1C[C@H](C)C(=O)O)[C@H](C(=O)O)[C@H]2c1ccc2c(c1)OCO2`, the outcome was inactive.
